In the library only some 2.7% were active in any assay of this set; here they are far more common.
A549 tox – kills or reduces viability of A549 cells in Nrf2 counter-screen; A549 ARE-Fluc cells, CellTiter-Fluor viability, 18-24 h; Potency, µM (doses to about 46 µM), without a hit: at the top dose activity change, negative = cytotoxicity, actives largely listed as inhibitors; 0.16% of 390,000 active; also: potency is read from the fitted curve at half-maximal effect; % is scaled to controls: 0 for no effect and ±100 for the full control effect
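A549 ARE-Fluc cells in 5% FBS OPTI-MEM, 5000 cells/well, rested 2 h then exposed to compounds in concentration-response for 18-24 h at 37 °C. Viability by CellTiter-Fluor fluorescence (Ex 405/Em 525) after 30 min; luciferase luminescence (BugLite, 15 min, RT) read afterwards.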
Nrf2 inh – Nrf2 pathway inhibition. A549 ARE-Fluc reporter, luciferase luminescence, 18-24 h. Potency, µM (titrated, usually from 46 µM), for the others: top-dose activity change, negative = inhibition, usual class: inhibitors. 2.1% of 360,000 active; also: potency is read from the fitted curve at half-maximal effect; % is scaled to controls: 0 for no effect and ±100 for the full control effect; nearly all actives have a fitted effect of over 60% in size
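Quantitative HTS in A549 cells stably bearing an antioxidant response element-firefly luciferase construct. Inhibition of Nrf2-driven transcription was scored by luminescence after 18-24 h of compound exposure at 37 °C.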
12-LOX inh – inhibitors of human 12S-lipoxygenase ALOX12. Potency, µM (series often up to 108 µM), inactives show at the highest dose activity change, negative = inhibition, hits mostly inhibitors. 1.1% of 580,000 active. P18054. purified 12hLO, xylenol orange hydroperoxide absorbance; also: potency is read from the fitted curve at half-maximal effect; % is scaled to controls: 0 for no effect and ±100 for the full control effect
Target sequence (P18054 whole entry, looked up): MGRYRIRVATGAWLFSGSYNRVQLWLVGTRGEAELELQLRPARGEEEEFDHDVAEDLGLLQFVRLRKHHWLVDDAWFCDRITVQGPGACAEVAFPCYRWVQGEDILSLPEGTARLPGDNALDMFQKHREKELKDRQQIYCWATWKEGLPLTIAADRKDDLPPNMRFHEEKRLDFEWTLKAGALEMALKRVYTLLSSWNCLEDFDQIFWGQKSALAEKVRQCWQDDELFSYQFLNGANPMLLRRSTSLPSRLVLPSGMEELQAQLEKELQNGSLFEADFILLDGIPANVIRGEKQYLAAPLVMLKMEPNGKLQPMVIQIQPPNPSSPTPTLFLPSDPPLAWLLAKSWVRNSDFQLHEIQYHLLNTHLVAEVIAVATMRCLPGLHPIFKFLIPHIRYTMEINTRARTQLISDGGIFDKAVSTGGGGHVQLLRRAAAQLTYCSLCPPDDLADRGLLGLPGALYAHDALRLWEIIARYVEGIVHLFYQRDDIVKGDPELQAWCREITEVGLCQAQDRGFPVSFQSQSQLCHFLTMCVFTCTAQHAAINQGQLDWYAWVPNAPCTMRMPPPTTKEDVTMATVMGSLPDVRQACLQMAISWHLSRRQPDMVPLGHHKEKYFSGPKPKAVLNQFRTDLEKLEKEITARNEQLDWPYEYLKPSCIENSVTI
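Purified human 12hLO (150 nM final) in 25 mM Hepes, 0.01% Triton X-100, pH 7.0 was preincubated 15 min at room temperature with compound. Then 40 uM arachidonic acid was added, 30 min. Hydroperoxide was read by Fe-XO absorbance ratio 573/405 nm.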
Nrf2 activator – Nrf2 pathway activation; AREc32 ARE-luciferase reporter (MCF7-derived line), luminescence, 24 h; Potency, µM (series often up to 46.1 µM), for inactives: top-dose activation, actives largely listed as activators; 0.31% of 410,000 active; AID 624171; also: potency is read from the fitted curve at half-maximal effect; % of control where 0% means no effect; nearly all actives have a fitted effect of over 65% in size
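ARE activation measured as luciferase luminescence (Steady-Glo, 30 min RT) in AREc32_Fluc cells after 24 hr compound exposure at 37 deg C, 5% CO2; cells seeded overnight at 1000/well in OPTI-MEM, 5% FBS.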
LDHA inh – inhibitors of human lactate dehydrogenase A. P00338. purified LDHA, NADH/diaphorase-resazurin fluorescence; active compounds read low. activity change, % (values are at about 110 or 230 µM). 0.15% of 480,000 active; in the data active = activity change below about -30%; inconclusive = mostly about -25% to -30%;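 also: plate controls were DMSO wells for no effect and wells without enzyme for full effect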
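LDH5 2 nM; NADH 0.06 mM, pyruvate 0.2 mM; 200 mM Tris pH 7.4, EDTA, Tween-20; 5 min RT. Detection: diaphorase 0.133 mg/mL + resazurin 37 µM, fluorescence ex540/em590 at 0 and 20 min; normalized to enzyme-free and DMSO wells.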
mIDH1 inhibitor – inhibitors of human mutant IDH1 R132H. Potency, µM (titrated, usually from 76.6 µM), without a hit: top-dose activity change, negative = inhibition, most hits filed as inhibitors. 0.093% of 390,000 active. O75874. IDH1-R132H enzyme, NADPH consumption, diaphorase/resazurin fluorescence; also: potency is read from the fitted curve at half-maximal effect; % is scaled to controls: 0 for no effect and ±100 for the full control effect; nearly all actives have a fitted effect of over 65% in size
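IDH1-R132H (0.5 ug/mL dispensed) in pH 7.5 Tris buffer was preincubated 30 min with compound, then given a substrate mix of 0.016 mM NADPH and 2 mM alpha-KG for 80 min at room temperature; remaining NADPH was read by diaphorase/resazurin fluorescence.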
An asterisk follows results filed as active; ? = inconclusive; nt = not tested or not shown; ! = a repeat was not active; [ ] = remark or other dose. Unless noted, calls follow the shape of the dose curve; as a rule, active = well fitted curve in the direction sought with a large enough effect; inconclusive = small, poorly fitted or top-dose-only effect, or another doubt; inactive = no such curve, though single readings can be large; an effect the other way counts as inactive or inconclusive.

SMILES | A549 tox | Nrf2 inh | 12-LOX inh | Nrf2 activator | LDHA inh | mIDH1 inhibitor
COc1ccc(OC)c(N/C(C)=C/C(=O)c2ccncc2)c1 | -16% | -8% | 4% | 0% | 12 | 10%
O=S(=O)(Nc1nc2ccccc2nc1N1CCN(c2ccccc2)CC1)c1ccc(F)cc1 | ? | 26µM* | -29% | -1% | -12 | -1%
Cc1ccc(/C(N)=N/OC(=O)c2cccc(F)c2)cc1 | 11% | nt | 1% | 11µM* | -3 | 7%
O=C(CSc1ncccc1-c1nc2ccccc2[nH]1)NCc1ccco1 | 6% | nt | 14µM* | ? | 4 | 11%
CCn1cnnc1-c1nn(C)c2c1CN(C(=O)Cc1ccc(NC(C)=O)cc1)CC2 | nt | nt | 9% | nt | nt | nt
Cc1cc(C(=O)CN2C(=O)C(=O)N(C3CCCC3)C2=O)c(C)n1CCc1ccccc1 | -5% | 18µM* | -25% | -1% | 1 | 1%
CCC(C)(C)C(=O)NCc1ccc(OC)cc1 | nt | nt | -29% | nt | 1 | nt
O=c1oc2ccccc2nc1/C=C(O)/C=C\c1ccccc1 | -9% | 3% | -3% | 16µM* | 19 | 4%
COc1ccc(-c2nn(C)c3sc(C(=O)NCc4ccco4)cc23)cc1OC | 0% | 18% | 0%[57.4 µM] | 4% | -3 | 0%
CCCNC(=O)C(C)OC(=O)c1ccc2[nH]c(C)c(C)c2c1 (stereo not given) | nt | nt | -8% | nt | -10 | nt
O=c1c(-c2ccccc2)c1-c1ccccc1 | nt | nt | -28%[22.9 µM] | nt | nt | nt
CN1CCN([C@@H]2[C@H](O)[C@H](CO)O[C@@H]2CN(Cc2ccc(Cl)cc2)Cc2cccc(Cl)c2)CC1 | nt | nt | 14µM* | nt | nt | nt
CN(C)/C=C/C(=O)c1cnc(-c2ccc(Cl)cc2)s1 | -3% | ? | 32µM* | 2% | -3 | -1%
CCN(Cc1ccccc1)S(=O)(=O)c1ccc(C(=O)N(CCCN(C)C)c2nc3c(C)c(C)ccc3s2)cc1 | ? | 18µM* | ? | 1% | -6 | 1%
Cc1cc(Nc2cccc(Cl)c2)nc2ccc(NC(=O)Cc3ccc(Cl)cc3)cc12 | ? | 23µM* | ? | -2% | 1 | -1%
O=C(O)Cc1sc(Nc2ccc(Cl)cc2)nc1-c1cccs1 | 1% | 91% | 14µM* | ? | 0 | -5%
COc1ccc(-c2cn3c(n2)CO[C@@H](CNCc2ccc(Cl)cc2)C3)cc1 | nt | nt | 8.9µM* | nt | nt | nt
C#CCn1c(=NC(=O)c2ccco2)sc2cccc(Cl)c21 | -3% | 5% | 11% | 4µM* | -7 | -2%
O=[N+]([O-])c1ccc(S(=O)(=O)NCC(c2ccco2)N2CCc3ccccc3C2)cc1 (stereo not given) | -2% | 2% | 14µM* | 0% | -7 | 12%
O=CN1CCN(C(C(=O)O)c2c[nH]c3cc(OCc4ccccc4)ccc23)CC1 (stereo not given) | nt | nt | ? | nt | 5 | nt
CCCCN(CCCC)C(=O)c1ccc(N)cc1 | nt | nt | 16µM* | nt | 2 | nt
COc1ccc(S(=O)(=O)NCCCCCC(=O)O)cc1C(=O)O | -1% | -2% | -4% | 0% | 0 | -3%
Cc1cc(Cl)ccc1OCC(=O)NCC(c1cccs1)N1CCOCC1 (stereo not given) | -5% | 18µM* | -14% | 0% | -8 | 5%
Cc1ccc(NC(=O)CSc2nc3cc([N+](=O)[O-])ccc3o2)cc1C | nt | nt | 40µM* | nt | -5 | nt
COc1ccccc1-c1cccc([C@@H]2C[C@H]3[C@H](CON3C)CN2C(=O)CCc2ccccc2)c1 | -2% | 1% | ? | 1% | 4 | -3%
SMILES | A549 tox | Nrf2 inh | 12-LOX inh | Nrf2 activator | LDHA inh | mIDH1 inhibitor
Clc1cccc(Cc2c(-c3cccc(Cl)c3)nc3c4ccccc4ccn23)c1 | nt | nt | -28% | 11% | -5 | nt
Cc1cccc(CS(=O)(=O)c2ncc(Cl)c(C(=O)Nc3c(C)cccc3C)n2)c1 | ? | 15µM* | 6% | -2% | 2 | 4%
CCN1CC(c2ccccc2)CC2(CCN(S(=O)(=O)N(C)C)CC2)C1 (stereo not given) | nt | nt | 81% | nt | nt | nt
Cc1c(C#N)c(N)nc2c3c(sc12)NC(=O)CC3c1ccccc1 (stereo not given) | 0% | 8% | ? | 1% | -31*! | 8%
Cc1ccc(-c2nc(NC(C)(C)CO)nc3ccccc23)cc1 | nt | nt | 3% | nt | -1 | nt
[N-]=[N+]=CC(=O)CNC(=O)[C@@H](Cc1ccccc1)N1C(=O)c2ccccc2C1=O | 13µM* | nt | 0% | 0% | 1 | 7%
COc1ccc(-c2n[nH]c(C(F)(F)F)c2-c2cc3ccccc3o2)c(O)c1 | 16µM* | 16µM* | ? | -1% | -10 | -1%
Cc1c(Br)c([N+](=O)[O-])nn1CC(=O)Nc1ccc(Cc2ccncc2)cc1 | ? | 18µM* | -8% | -1% | -2 | -9%
O=C(CCS(=O)(=O)c1cc2c3c(c1)CCN3C(=O)CC2)NCc1ccc(Cl)cc1 | 10% | 7% | -8% | 0% | -17 | -16%
COc1ccc(-c2nc(SCC(=O)Nc3ccc(Br)cc3C)n[nH]2)cc1 | nt | nt | 4% | nt | 1 | nt
COC(=O)c1ccc(C)c(NC(=O)CN(c2cc(C(F)(F)F)ccc2Cl)S(C)(=O)=O)c1 | nt | nt | ? | nt | -5 | nt
Nc1nc(-c2ccco2)c(-c2ccco2)s1 | 9% | 9% | ? | ? | 11 | 8%
COc1cc2c(cc1NC(=O)c1ccccc1F)CCCC2 | 5% | ? | -27% | 3.2µM* | -1 | 1%
COc1ccccc1NC(=O)Cn1c(C)cc(=O)c2cccc(OC)c21 | -15% | 12µM* | 0% | -1% | -8 | 3%
Cc1ccc(C(=O)C2=C(O)C(=O)N(Cc3ccco3)C2c2cccc(Cl)c2)o1 (stereo not given) | -13% | -22% | 25µM* | 1% | 0 | 2%
CCOC(CN=c1nc(N(C)C)ss1)OCC | 2% | 1% | 18µM* | ? | -8 | -2%
COc1cc(CN(C)C)cc(C=O)c1O | 5% | -1% | nt | 0% | 15 | 15%
Cc1nnc(SCC(=O)N2CC(=O)Nc3ccccc32)s1 | 5% | 0% | 2% | -1% | -2 | -3%
C=CCn1c(SCC(=O)Nc2cccc(S(N)(=O)=O)c2)nc2sc(C)c(C)c2c1=O | ? | 16µM* | -4% | 4% | -4 | ?
O=C(C1=C(O)C(=O)N(CCN2CCOCC2)C1c1cccs1)c1cc2ccccc2o1 (stereo not given) | -3% | 14% | 7.1µM* | 7% | -1 | 2%
O=c1[nH]c(C2CCN(S(=O)(=O)c3ccccc3C(F)(F)F)CC2)nc2c1nnn2Cc1cccc(F)c1 | ? | 23µM* | -17% | 2% | -1 | -1%
O=C(COC(=O)C12CC3CC(CC(Br)(C3)C1)C2)Nc1c(Br)cc([N+](=O)[O-])cc1Br | nt | nt | ? | nt | 8 | nt
Cc1cc(C)c2c(=O)cc(C(=O)N(Cc3cccc(Cl)c3)C3CCS(=O)(=O)C3)oc2c1 (stereo not given) | nt | nt | ? | nt | 10 | nt
